This is part of a sample that, as a whole, favours compounds with a hit. Of some 79,000 tested, about 15% had one in any assay. Calls of active or inactive are those of the source. Rule as the data show it: active = growth inhibition above about 70%; inactive = the rest.
Experiments:
[1] = NCI Yeast Anticancer Drug Screen. Data for the rad52 strain (AID 147);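 also: 0% = growth of vehicle-treated control cultures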; conditions: S. cerevisiae rad52 mutant growth inhibition, hits give high values
How it was run: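 Compounds are applied to a genetically defined yeast strain lacking normal DNA damage repair, and inhibition of growth is expressed relative to cultures given vehicle only.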

[2] = NCI Yeast Anticancer Drug Screen. Data for the wt1 strain (AID 149);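 also: 0% = growth of vehicle-treated wt1 cultures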; conditions: S. cerevisiae wt1 strain (SPY 50644) growth inhibition, hits give high values
How it was run: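 wt1 yeast, compound-treated; % growth inhibition vs vehicle control.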

[3] = NCI Yeast Anticancer Drug Screen. Data for the rad50EPP+ strain (AID 151);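 also: 0% = growth of vehicle-treated control cultures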; conditions: S. cerevisiae rad50 mutant strain, hits give high values
How it was run: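 Compounds were applied to the rad50EPP+ yeast strain, which bears a defined DNA repair alteration, and growth inhibition was determined relative to vehicle-treated cultures.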

[4] = NCI Yeast Anticancer Drug Screen. Data for the mgt1 strain (AID 153); conditions: S. cerevisiae mgt1 mutant growth inhibition, hits give high values
How it was run: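 Strain: mgt1 yeast, one of a set carrying defined DNA damage repair or cell cycle control alterations. Compound-treated growth compared with vehicle.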

[5] = NCI Yeast Anticancer Drug Screen. Data for the rad50 strain (AID 155);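 also: 0% = growth of vehicle-only cultures of the same strain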; conditions: S. cerevisiae rad50 strain growth inhibition, hits give high values
How it was run: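 Genetically altered yeast (DNA repair pathway); compound treatment; growth inhibition vs vehicle ctrl.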

[6] = NCI Yeast Anticancer Drug Screen. Data for the mec2-1 strain (AID 157); conditions: S. cerevisiae mec2-1 strain, hits give high values
How it was run: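 Strain: mec2-1 (DNA repair/cell cycle alteration). Compound exposure, then growth measured; inhibition expressed relative to vehicle.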

[7] = NCI Yeast Anticancer Drug Screen. Data for the rad14 strain (AID 159);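 also: 0% = growth of vehicle-treated control cultures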; conditions: S. cerevisiae rad14 strain growth inhibition, hits give high values
How it was run: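 Test compounds were applied to a repair-deficient yeast strain. Its growth was then compared with that of cultures given vehicle alone, and inhibition was expressed relative to those controls.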

[8] = NCI Yeast Anticancer Drug Screen. Data for the sgs1 mgt1 strain (AID 161);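 also: 0% = growth of cultures given vehicle only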; conditions: S. cerevisiae sgs1 mgt1 strain, hits give high values
How it was run: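 Read-out: growth inhibition vs vehicle controls. Cells: mutant yeast strain deficient in DNA damage repair.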

[9] = NCI Yeast Anticancer Drug Screen. Data for the CLN2oe strain (AID 163);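 also: 0% = growth of vehicle-only control cultures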; conditions: S. cerevisiae CLN2oe strain, hits give high values
How it was run: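 Growth of a genetically modified yeast strain is measured after compound exposure and compared with cultures given vehicle alone.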

[10] = NCI Yeast Anticancer Drug Screen. Data for the cln2 rad14 strain (AID 165);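 also: 0% = growth equal to vehicle treated cultures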; conditions: S. cerevisiae cln2 rad14 strain, hits give high values
How it was run: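 Compounds are applied to the cln2 rad14 yeast strain, and growth is then compared with that of vehicle-treated cultures to give inhibition.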

[11] = NCI Yeast Anticancer Drug Screen. Data for the bub3 strain (AID 167); conditions: S. cerevisiae bub3 mutant strain, hits give high values
How it was run: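 Yeast carrying a defined mutation is treated with each compound, and growth is compared with that of vehicle-exposed cells to give inhibition.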

[12] = NCI Yeast Anticancer Drug Screen. Data for the wt2 strain (AID 169);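 also: 0% = growth of vehicle-treated yeast cultures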; conditions: S. cerevisiae wt2 strain growth inhibition, hits give high values
How it was run: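 This strain belongs to a panel of yeast strains with defined genetic alterations in DNA damage repair or cell cycle control. Compounds are applied, and growth inhibition is measured against vehicle-treated cultures.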

[13] = NCI Yeast Anticancer Drug Screen. Data for the mlh1 strain (AID 171);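 also: 0% = growth of vehicle-treated control cultures of the same strain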; conditions: S. cerevisiae mlh1 strain growth inhibition, hits give high values
How it was run: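 Growth of the mutant yeast strain after compound exposure, expressed as inhibition relative to vehicle-only controls.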

[14] = NCI Yeast Anticancer Drug Screen. Data for the sgs1 strain (AID 173);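 also: 0% = growth of vehicle-only control cultures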; conditions: S. cerevisiae sgs1 mutant, hits give high values
How it was run: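 Growth of a yeast strain bearing a defined genetic alteration is measured after compound treatment. Inhibition is expressed relative to vehicle-only controls.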

[15] = NCI Yeast Anticancer Drug Screen. Data for the mlh1 rad18 strain (AID 175); conditions: S. cerevisiae mlh1 rad18 strain growth inhibition, hits give high values
How it was run: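 Read-out is yeast growth inhibition, calculated against vehicle-only controls. The compound was applied to a strain engineered with DNA damage repair alterations.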

[16] = NCI Yeast Anticancer Drug Screen. Data for the rad18 strain (AID 177); conditions: S. cerevisiae rad18 mutant growth inhibition, hits give high values
How it was run: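 Growth of the mutant yeast strain after compound exposure, normalised to vehicle-only cultures.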

[17] = at 5.0 µM (retest, dose inferred, filed as 0.5)
[18] = at 50.0 µM (retest, dose inferred, filed as 5.0)

Measured: growth inhibition

OC(Cc1cccc2ccccc12)CN1CCC(c2ccccc2)CC1 (stereo unspecified)
active: [1]; at 33.0 µM 91% | [1]; at 100.0 µM 97% | [2]; at 100.0 µM 75% | [4]; at 3.7 µM 72% | [4]; at 11.0 µM 81% | [4]; at 33.0 µM 96% | [4]; at 100.0 µM 99% | [5]; at 33.0 µM 86% | [5]; at 50.0 µM 86.7% | [5]; at 100.0 µM 96% | [6]; at 33.0 µM 86% | [6]; at 100.0 µM 97% | [7]; at 1.2 µM 71% | [7]; at 3.7 µM 75% | [7]; at 11.0 µM 89% | [7]; at 33.0 µM 97% | [7]; at 100.0 µM 98% | [8]; at 50.0 µM 71.2% | [9]; at 3.7 µM 74% | [9]; at 11.0 µM 86% | [9]; at 33.0 µM 94% | [9]; at 100.0 µM 97% | [10]; [18] 76% | [10]; at 50.0 µM 74.2% | [11]; at 33.0 µM 79% | [11]; [18] 87% | [11]; at 100.0 µM 97% | [12]; at 11.0 µM 72% | [12]; at 33.0 µM 84% | [12]; at 100.0 µM 97% | [13]; at 33.0 µM 84% | [13]; at 100.0 µM 98% | [14]; at 33.0 µM 83% | [14]; at 100.0 µM 97% | [15]; [17] 74% | [15]; [18] 89% | [16]; at 100.0 µM 87%
inactive: [1]; at 1.2 µM 52% | [1]; at 3.7 µM 66% | [1]; at 11.0 µM 69% | [2]; at 1.2 µM 12% | [2]; at 3.7 µM 28% | [2]; at 11.0 µM 34% | [2]; at 33.0 µM 61% | [3]; at 1.2 µM 24% | [3]; at 3.7 µM 5% | [3]; at 11.0 µM 23% | [3]; at 33.0 µM 38% | [3]; at 100.0 µM 60% | [4]; at 1.2 µM 64% | [5]; at 1.2 µM 6% | [5]; at 3.7 µM 53% | [5]; [17] 55% | [5]; at 11.0 µM 66% | [5]; [18] 68% | [6]; at 1.2 µM 17% | [6]; at 3.7 µM 26% | [6]; [17] 13% | [6]; at 11.0 µM 50% | [6]; [18] 57% | [6]; at 50.0 µM 45.7% | [8]; [17] 51% | [8]; [18] 41% | [9]; at 1.2 µM 63% | [10]; [17] 58% | [11]; at 1.2 µM 39% | [11]; at 3.7 µM 41% | [11]; [17] 64% | [11]; at 11.0 µM 54% | [11]; at 50.0 µM 69.2% | [12]; at 1.2 µM 50% | [12]; at 3.7 µM 52% | [13]; at 1.2 µM 31% | [13]; at 3.7 µM 38% | [13]; at 11.0 µM 48% | [14]; at 1.2 µM 60% | [14]; at 3.7 µM 59% | [14]; at 11.0 µM 67% | [15]; at 50.0 µM 69.8% | [16]; at 1.2 µM 30% | [16]; at 3.7 µM 38% | [16]; at 11.0 µM 54% | [16]; at 33.0 µM 65%

COc1ccc(C(C)c2cc3c(cc2OC(C)O)OCO3)cc1 (stereo unspecified)
active: [1]; at 100.0 µM 89% | [2]; at 100.0 µM 88% | [4]; at 100.0 µM 95% | [5]; at 100.0 µM 96% | [6]; at 100.0 µM 87% | [13]; at 100.0 µM 92% | [14]; at 100.0 µM 92% | [16]; at 100.0 µM 90%
inactive: [1]; at 1.2 µM -2% | [1]; at 3.7 µM -3% | [1]; at 11.0 µM -1% | [1]; at 33.0 µM 1% | [2]; at 1.2 µM -2% | [2]; at 3.7 µM -3% | [2]; at 11.0 µM -4% | [2]; at 33.0 µM -4% | [3]; at 1.2 µM 0% | [3]; at 3.7 µM 15% | [3]; at 11.0 µM 15% | [3]; at 33.0 µM 33% | [3]; at 100.0 µM 36% | [4]; at 1.2 µM -3% | [4]; at 3.7 µM -2% | [4]; at 11.0 µM -3% | [4]; at 33.0 µM -2% | [5]; at 1.2 µM -6% | [5]; at 3.7 µM -46% | [5]; [17] 4% | [5]; at 11.0 µM 26% | [5]; at 33.0 µM 3% | [5]; [18] 11% | [5]; at 50.0 µM 18.8% | [6]; at 1.2 µM -3% | [6]; at 3.7 µM -2% | [6]; [17] 3% | [6]; at 11.0 µM -1% | [6]; at 33.0 µM -2% | [6]; [18] 31% | [6]; at 50.0 µM 0.2% | [7]; at 1.2 µM -1% | [7]; at 3.7 µM -2% | [7]; at 11.0 µM -1% | [7]; at 33.0 µM 4% | [7]; at 100.0 µM 69% | [8]; [17] 2% | [8]; [18] 37% | [8]; at 50.0 µM 58.5% | [9]; at 1.2 µM 4% | [9]; at 3.7 µM 1% | [9]; at 11.0 µM 2% | [9]; at 33.0 µM 1% | [9]; at 100.0 µM 38% | [10]; [17] 3% | [10]; [18] 1% | [10]; at 50.0 µM -31.5% | [11]; at 1.2 µM 0% | [11]; at 3.7 µM 6% | [11]; [17] 7% | [11]; at 11.0 µM 20% | [11]; at 33.0 µM 43% | [11]; [18] 52% | [11]; at 50.0 µM 25.4% | [11]; at 100.0 µM 64% | [12]; at 1.2 µM 3% | [12]; at 3.7 µM -1% | [12]; at 11.0 µM -2% | [12]; at 33.0 µM -2% | [12]; at 100.0 µM 32% | [13]; at 1.2 µM -2% | [13]; at 3.7 µM -3% | [13]; at 11.0 µM -1% | [13]; at 33.0 µM 1% | [14]; at 1.2 µM -3% | [14]; at 3.7 µM -1% | [14]; at 11.0 µM 5% | [14]; at 33.0 µM 25% | [15]; [17] -1% | [15]; [18] 52% | [15]; at 50.0 µM 50.6% | [16]; at 1.2 µM -2% | [16]; at 3.7 µM 4% | [16]; at 11.0 µM 7% | [16]; at 33.0 µM 18%

From PubChem BioAssay (NCI)
